Test results taken from PubChem BioAssay.
Values joined by “and” are separate entries in the source; they are usually repeats but may differ in a detail not shown here. Equal values may be shown once.

Assays:
[1] = system: Botulinum neurotoxin type F light chain protease (Clostridium botulinum); assay: Clostridium botulinum type F light chain protease inhibitors, microsphere substrate cleavage, validation (AID 588459); conditions: multiplex microsphere protease substrate cleavage assay, flow cytometry; at 10 µM; active compounds read high
[2] = target: Botulinum neurotoxin type A (Clostridium botulinum) (UniProt P0DPI0); assay: BoNT/A light chain protease inhibitors, biochemical, multiplex microsphere flow cytometry, validation set (AID 588460); conditions: at 10 µM, active compounds read high
Sequence of Botulinum neurotoxin type A (Clostridium botulinum) (P0DPI0 whole entry, looked up): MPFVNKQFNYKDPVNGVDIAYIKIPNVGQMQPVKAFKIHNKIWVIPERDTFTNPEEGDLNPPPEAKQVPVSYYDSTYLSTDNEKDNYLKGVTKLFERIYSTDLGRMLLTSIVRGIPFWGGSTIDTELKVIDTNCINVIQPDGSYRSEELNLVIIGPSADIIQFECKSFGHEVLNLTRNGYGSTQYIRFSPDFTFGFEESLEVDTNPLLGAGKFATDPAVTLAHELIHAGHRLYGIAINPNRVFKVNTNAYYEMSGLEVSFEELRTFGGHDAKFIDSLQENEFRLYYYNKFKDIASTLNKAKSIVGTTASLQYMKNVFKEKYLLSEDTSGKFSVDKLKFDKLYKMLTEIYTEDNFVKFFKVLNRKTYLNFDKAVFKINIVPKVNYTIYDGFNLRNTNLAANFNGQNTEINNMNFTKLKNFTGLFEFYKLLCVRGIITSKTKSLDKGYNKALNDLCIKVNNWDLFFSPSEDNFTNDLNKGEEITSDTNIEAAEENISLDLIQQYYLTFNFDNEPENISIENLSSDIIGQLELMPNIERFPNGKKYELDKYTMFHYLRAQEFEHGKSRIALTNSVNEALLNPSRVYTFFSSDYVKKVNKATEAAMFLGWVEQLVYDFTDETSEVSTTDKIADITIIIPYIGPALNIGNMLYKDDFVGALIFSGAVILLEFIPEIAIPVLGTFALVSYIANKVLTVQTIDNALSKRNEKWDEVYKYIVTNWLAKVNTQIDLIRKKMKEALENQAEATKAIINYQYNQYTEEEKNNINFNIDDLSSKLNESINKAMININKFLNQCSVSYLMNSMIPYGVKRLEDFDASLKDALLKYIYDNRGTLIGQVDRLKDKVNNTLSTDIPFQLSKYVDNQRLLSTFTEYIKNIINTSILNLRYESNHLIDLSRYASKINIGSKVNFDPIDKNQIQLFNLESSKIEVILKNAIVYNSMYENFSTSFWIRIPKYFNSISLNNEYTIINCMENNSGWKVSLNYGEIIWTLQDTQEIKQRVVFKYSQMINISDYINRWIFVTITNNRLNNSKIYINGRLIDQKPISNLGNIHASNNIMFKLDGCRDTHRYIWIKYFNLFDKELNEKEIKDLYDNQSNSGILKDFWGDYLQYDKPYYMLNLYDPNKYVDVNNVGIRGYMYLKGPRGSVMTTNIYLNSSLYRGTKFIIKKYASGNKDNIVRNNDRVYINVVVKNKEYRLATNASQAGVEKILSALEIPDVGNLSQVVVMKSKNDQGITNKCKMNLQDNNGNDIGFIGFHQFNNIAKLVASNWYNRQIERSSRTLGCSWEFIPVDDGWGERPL

[3] = target: Lethal factor (Bacillus anthracis) (UniProt P15917); assay: Bacillus anthracis lethal factor inhibition, microsphere flow cytometry protease assay, validation at 10 µM (AID 588461); conditions: multiplex microsphere protease cleavage assay, active compounds read high
Sequence of Lethal factor (Bacillus anthracis) (P15917 whole entry, looked up): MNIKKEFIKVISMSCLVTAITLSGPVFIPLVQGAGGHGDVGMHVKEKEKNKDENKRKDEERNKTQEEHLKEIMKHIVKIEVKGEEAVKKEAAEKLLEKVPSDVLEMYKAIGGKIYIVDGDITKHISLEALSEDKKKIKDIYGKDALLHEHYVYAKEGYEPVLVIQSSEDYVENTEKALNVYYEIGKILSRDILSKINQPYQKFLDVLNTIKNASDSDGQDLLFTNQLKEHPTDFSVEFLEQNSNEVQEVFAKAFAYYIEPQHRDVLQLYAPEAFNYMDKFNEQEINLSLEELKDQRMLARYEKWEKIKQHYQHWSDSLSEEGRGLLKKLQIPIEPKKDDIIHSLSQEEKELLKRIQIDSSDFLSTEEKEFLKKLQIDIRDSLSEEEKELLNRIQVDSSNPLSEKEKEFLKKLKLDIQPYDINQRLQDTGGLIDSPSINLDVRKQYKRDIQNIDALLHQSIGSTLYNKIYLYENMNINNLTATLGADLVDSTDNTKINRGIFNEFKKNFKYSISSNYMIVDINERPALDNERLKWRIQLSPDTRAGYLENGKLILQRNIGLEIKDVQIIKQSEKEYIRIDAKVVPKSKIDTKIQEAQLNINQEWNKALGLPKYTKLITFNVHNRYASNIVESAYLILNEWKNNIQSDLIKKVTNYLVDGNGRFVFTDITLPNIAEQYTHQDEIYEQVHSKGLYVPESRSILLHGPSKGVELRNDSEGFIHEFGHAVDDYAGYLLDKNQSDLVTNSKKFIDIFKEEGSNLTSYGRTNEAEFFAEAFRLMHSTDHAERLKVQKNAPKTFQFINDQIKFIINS

Measured: inhibition

CC(=O)OCC[N+](C)(C)C
inactive: [1] -3.2% and 0.5% | [2] 0.2% and -1.8% | [3] 3.8% and -0.3%

O=C1[C@@H]2[C@H](Cc3ccc(O)cc3)N[C@]3(C(=O)Nc4ccccc43)[C@@H]2C(=O)N1c1ccc(F)cc1
inactive: [1] 1.3% | [2] 1.7% | [3] -2.6%

COc1cc(C(=O)CCN2CCC(c3ccccc3)C2)cc(OC)c1OC (configuration not stated)
inactive: [1] 0.2% | [2] 1.9% | [3] 6.6%

C[C@H](NC(=O)OC(C)(C)C)C(=O)NCC1CCC(C(=O)O)CC1 (some centres not stated)
inactive: [1] 2.7% | [2] -2.2% | [3] -1.1%

Cc1ccc(/C=N/NC(=O)C2(C)CC2(Br)Br)cc1 (configuration not stated)
inactive: [1] 1.3% | [2] -0.4% | [3] -5.6%

Cc1c(Cc2ccccc2)c(=O)oc2c(CN(C)C)c(O)c(Cl)cc12
inactive: [1] 0% | [2] -0.6% | [3] -7.6%

CC(C)(C)c1ccc(/C=C/C(=O)N2CCCCC2)cc1
inactive: [1] -0.4% | [2] -1.5% | [3] 4.7%

COc1ccccc1OCC(=O)O
inactive: [1] 1% | [2] -0.9% | [3] -1.4%

COc1ccc(Br)cc1C(=O)Nc1ccc(C(=O)O)cc1
inactive: [1] 1% | [2] 1% | [3] -2.2%

COc1cc(=O)n(C)c2ccccc12
inactive: [1] -9.2% | [2] -2.1% | [3] -7.3%

CC1(C)C(=O)OC(C(=O)c2ccc(Cl)cc2)C(C)(C)C1=O (configuration not stated)
inactive: [1] 1.9% | [2] 1.3% | [3] -3.1%

CC(=O)OC1c2c(ccc3ccc(=O)oc23)OC(C)(C)C1OC(=O)CC(C)C (configuration not stated)
inactive: [1] -0.2% | [2] -1.5% | [3] -3.2%

CCn1c(N2CCN(CC(=O)c3c(C)n(C)c4ccc(OC)cc34)CC2)nc2c1c(=O)[nH]c(=O)n2C
inactive: [1] -1.4% | [2] -0.8% | [3] -10.7%

Cc1ncc(CN2CCC(CO)(CCc3ccccc3)CC2)s1
inactive: [1] 1.3% | [2] 0.2% | [3] -3%

c1ccc2c(c1)CCCC2C1=NCCN1 (configuration not stated)
inactive: [1] 0.7% | [2] 0.9% | [3] 0.6%

Cc1oc2c(O)c(O)ccc2c(=O)c1-c1ccccc1
inactive: [1] 1.6% | [2] 0.4% | [3] 2%

CC(=O)Oc1cc(C(C)C)c(OCCN(C)C)cc1C
inactive: [1] 1.9% | [2] 2% | [3] 0.9%

Cc1[nH]nc(-c2ccc(O)cc2O)c1Oc1ccccc1
inactive: [1] 0.6% | [2] -0.4% | [3] -5.3%

COCCc1ccc(OCC(O)CNC(C)C)cc1 (configuration not stated)
inactive: [1] -1.4% | [2] -1.4% | [3] -2.9%

Cc1ccc(S(=O)(=O)n2ccnc2)cc1C
inactive: [1] 1.4% | [2] -0.3% | [3] -1.7%

O=C(c1ccc([N+](=O)[O-])cc1)N1CCSC1c1ccccc1Cl (configuration not stated)
inactive: [1] -3.8% | [2] -0.1% | [3] -1.3%

OC(CCN1CCCCC1)(c1ccccc1)C1CCCCC1 (configuration not stated)
inactive: [1] 3.1% | [2] 1% | [3] 1%

CC1(C)CC(NC(=O)C23CCC(C)(C(=O)C2=O)C3(C)C)CC(C)(C)N1 (configuration not stated)
inactive: [1] 2.9% | [2] -0.7% | [3] -4.5%

COc1ccc(CCn2c(C)cc3c(c2=O)C(c2ccncc2)C(C#N)=C(N)O3)cc1OC (configuration not stated)
inactive: [1] -1.2% | [2] -0.6% | [3] -6.7%

CC1(CC(=O)Nc2ccccc2)NC(=S)N(c2ccccc2)N1 (configuration not stated)
inactive: [1] 3% | [2] 0% | [3] 5.1%

Cc1[nH]c2ccccc2c1C(=O)C(=O)NCc1ccco1
inactive: [1] 0.1% | [2] -0.7% | [3] -5.5%

CC1=NS(=O)(=O)c2cc(Cl)ccc2N1
inactive: [1] 1.4% | [2] -0.3% | [3] -1.8%

O=S(=O)(CCc1nc2ccccc2[nH]1)c1ccc(Cl)cc1
inactive: [1] 3% | [2] -0.3% | [3] 3.5%

O=C(C1CCCCC1)N1CC(=O)N2CCc3ccccc3C2C1 (configuration not stated)
inactive: [1] -2.5% | [2] -1.1% | [3] 3.9%

CC(C)Oc1ccc(C2CC(=O)N(c3ccc(C(=O)O)cc3)C2=O)cc1 (configuration not stated)
inactive: [1] 2.1% | [2] -0.7% | [3] -6.7%

C=CCc1cc(Cl)ccc1OCCOCCN(C)C
inactive: [1] -0.1% | [2] -1.3% | [3] -1.2%

COC1CCN(C(=O)c2ccc(OC3CCN(Cc4ccccn4)CC3)cc2)CC1
inactive: [1] 2.5% | [2] 2.3% | [3] 0.5%

O=C(CS(=O)(=O)Cc1ccccc1)NCc1ccc2c(c1)OCO2
inactive: [1] 1.6% | [2] 0.1% | [3] -6.5%

O=C1CC(c2ccc(OCCCCCOc3ccc(C4CC(=O)NC4=O)cc3)cc2)C(=O)N1 (configuration not stated)
inactive: [1] 2.5% | [2] 1.1% | [3] 2.1%

Nc1cccc2nc3ccccc3cc12
inactive: [1] 4% | [2] 2.3% | [3] 1.2%

Cc1ccc(C(=O)NCCNC(=O)c2ccccc2)cc1
inactive: [1] 1.3% | [2] 0.3% | [3] -1.4%

O=C(N/C(=C/C=C\c1ccccc1)C(=O)N1CCOCC1)c1ccc(Br)cc1
inactive: [1] 3.8% | [2] 0.6% | [3] -3.6%

O=C(Cc1ccccc1)NNC(=O)Cc1ccccc1
inactive: [1] 0.3% | [2] 1.7% | [3] -1.2%

CC(C)c1ccc2[nH]c3c(c2c1)CCCC3=O
inactive: [1] 0.3% | [2] -0.8% | [3] -3.4%

CCC1(c2ccccc2)NC(=S)N(c2ccc(C)c(C)c2)N1 (configuration not stated)
inactive: [1] 1% | [2] -0.8% | [3] -3%

Cc1csc(-c2coc3cc(O)cc(C)c3c2=O)n1
inactive: [1] 0.3% | [2] 1.7% | [3] 0.3%

O=C(NCCN1CCN(c2ccccc2)CC1)c1cccc(Br)c1
inactive: [1] -4.4% | [2] -2.3% | [3] -6.4%

O=[N+]([O-])c1ccc2cn[nH]c2c1
inactive: [1] 2.9% | [2] -0.5% | [3] 4%

OC(CCCN1CCCCC1)(c1ccccc1)c1ccccc1
inactive: [1] 3.3% | [2] 0% | [3] 7.6%

CC1CCN(CCOCCOc2ccccc2Br)CC1
inactive: [1] 1.2% | [2] 0.3% | [3] 3.9%

O=C(c1ccc(F)cc1)[C@@H]1[C@@H](C(=O)c2ccccc2)[C@@]2(C(=O)Nc3ccccc32)[C@H]2c3ccccc3C=CN12
inactive: [1] 4.8% | [2] 0.3% | [3] -3.6%

CCCCC/C=C\C[C@H](O)/C=C/c1cccc(C[C@H](O)CCCCO)n1
inactive: [1] 2.3% | [2] 1.9% | [3] -6.2%

COc1ccccc1NC(=O)N1CCc2[nH]c3ccc(Cl)cc3c2C1
inactive: [1] 6.8% | [2] 0.4% | [3] -0.7%

Cc1cc(C)c2c(CCl)cc(=O)oc2c1
inactive: [1] -4.3% | [2] -1.5% | [3] -3.4%

N#Cc1cc2c([nH]c1=O)CCCC2
inactive: [1] -0.1% | [2] -0.6% | [3] 2.6%

CCOC(=O)c1cnc2ccc(C(=O)OC)cc2c1Nc1ccc2c(c1)OCCO2
inactive: [1] -0.5% | [2] 0.1% | [3] -1.2%

O=C(CNC(=O)OCc1ccccc1)Oc1cc2oc(=O)cc(-c3ccccc3)c2cc1Cl
inactive: [1] 2.7% | [2] 0.9% | [3] 11.5%

O=C(O)c1cccnc1Nc1cccc(C(F)(F)F)c1
inactive: [1] 1.8% | [2] 0.3% | [3] -3.9%

O=C(c1ccc(Cl)cc1)C1CCCN(C(=O)/C=C/c2ccccn2)C1 (configuration not stated)
inactive: [1] 2.6% | [2] -0.7% | [3] 6%

Nc1ccc2[nH]ncc2c1
inactive: [1] -1.8% | [2] -1.3% | [3] 2.9%

COc1ccc(CCNC(=O)CC(c2ccccc2)c2cccc(C)c2O)cc1OC (configuration not stated)
inactive: [1] -0.9% | [2] -0.9% | [3] 0.1%

COc1ccc(C(=O)[C@H]2[C@H]3C(=O)N(c4ccccc4)C(=O)[C@H]3C3C=CC=NN32)cc1 (some centres not stated)
inactive: [1] 1.9% | [2] 4.7% | [3] -5.1%

COc1ccc(/C=C\c2nc(=O)c3ccccc3o2)cc1
inactive: [1] -0.6% | [2] -0.8% | [3] -3.7%

O=C(OCC1CCCN2CCCCC12)c1ccc2c(c1)OCO2 (configuration not stated)
inactive: [1] -1.9% | [2] -1.6% | [3] -6.7%

CCOc1cc2oc(=O)c3c(c2cc1Cl)CCC3
inactive: [1] 3% | [2] -0.7% | [3] -2.7%

CC(=O)N/C(=C/c1ccc2c(c1)OCO2)C(=O)NCCO
inactive: [1] 3.7% | [2] 0.6% | [3] 1%

Cn1c(Oc2ccc3c(c2)OCO3)nc2c1c(=O)n(Cc1ccccc1)c(=O)n2C
inactive: [1] 1.4% | [2] -0.3% | [3] -0.5%

CC(=O)[C@@]1(O)CC[C@H]2[C@@H]3CCC4=CC(=O)CC[C@]4(C)[C@H]3CC[C@@]21C
inactive: [1] 11.2% | [2] 0.4% | [3] -5.7%

CC1CCCc2sc3ncn(N)c(=N)c3c21 (configuration not stated)
inactive: [1] 0.9% | [2] 0.3% | [3] -1.1%
